Laboratory results as given in PubChem BioAssay (NCI).
This is part of a sample that, as a whole, favours compounds with a hit. Of some 83,000 tested, about 20% had one in any assay.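 Cells were grown in 96-well plates and exposed to the test compound at a single concentration for 48 hours; results are reported as percent growth, with values below 10 considered active.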 Activity calls are given as the source filed them.

Legend:
Test in all cases: NCI-60 one-dose screen, 48 h (100 = growth as untreated, 0 = no growth, -100 = all killed)
Settings in all cases: 10 µM unless noted
[1] = test system: DU-145 prostate
[2] = test system: K-562 leukemia
[3] = test system: MALME-3M melanoma
[4] = test system: MDA-MB-231 breast
[5] = test system: RXF 393 renal
[6] = test system: SF-268 CNS
[7] = test system: SF-295 CNS
[8] = test system: SF-539 CNS
[9] = test system: UACC-257 melanoma
[10] = test system: M14 melanoma
[11] = test system: HCT-15 colon
[12] = test system: HT29 colon
[13] = test system: SNB-75 CNS
[14] = test system: U251 CNS
[15] = test system: PC-3 prostate
[16] = test system: SK-MEL-5 melanoma
[17] = test system: UACC-62 melanoma
[18] = test system: LOX IMVI melanoma
[19] = test system: SK-MEL-28 melanoma

Measured: growth

COC(=O)C1=C(C)NC(C)=C(C(=O)OCC(C)C)C1c1ccccc1[N+](=O)[O-] (stereo not given)
inactive: [1] 50.6% | [2] 18.2% | [3] 86.1% | [4] 55% | [5] 70.2% | [6] 66.6% | [7] 56.9% | [8] 65.6% | [9] 81.6% | [10] 51.1% | [11] 41% | [12] 87.3% | [13] 68.6% | [14] 68.8% | [15] 35.8% | [16] 38% | [17] 48.7% | [18] 42.4% | [19] 87.1%

CC(C)c1ccc(C(=O)Nc2sc3cc(O)ccc3c2C#N)cc1
active: [10] 5.43%
inactive: [1] 50.5% | [2] 13.8% | [3] 39.2% | [4] 46.3% | [5] 45.2% | [6] 44.8% | [7] 22.2% | [8] 32.5% | [9] 51.3% | [11] 18.9% | [12] 57.8% | [13] 22.6% | [14] 29.2% | [15] 58.6% | [16] 22.3% | [17] 18% | [18] 25.4% | [19] 52.4%

Cc1ccc2nc(Cl)c(Cn3nnnc3SCc3ccccc3)cc2c1
inactive: [1] 101% | [2] 87.9% | [3] 114% | [4] 88.2% | [5] 99.9% | [6] 93.9% | [7] 88.1% | [8] 94.4% | [9] 105% | [10] 89.3% | [11] 90.7% | [12] 101% | [13] 93.4% | [14] 95.8% | [15] 90.4% | [16] 93% | [17] 83.7% | [18] 86.7% | [19] 107%

Nc1c(C(=O)Nc2ccccn2)sc2nc3c(cc12)C(O)CCC3 (stereo not given)
active: [5] 4.65% | [7] 4.92% | [8] 8.44%
inactive: [1] 25% | [2] 20.6% | [3] 60.8% | [4] 67.1% | [6] 44% | [9] 53.2% | [10] 21.1% | [11] 23.1% | [12] 11.8% | [13] 12.7% | [14] 19% | [15] 16.3% | [16] 20.3% | [17] 18.7% | [18] 36.6% | [19] 46.6%

CC(=O)N/C(=C1/OC(C(O)C(O)C(O)CO)CN1C)[P+](c1ccccc1)(c1ccccc1)c1ccccc1 (stereo not given)
inactive: [1] 105% | [2] 97.6% | [3] 90.5% | [4] 103% | [5] 97% | [6] 102% | [7] 100% | [8] 97.6% | [9] 104% | [10] 99.7% | [11] 98.5% | [12] 115% | [13] 75.3% | [14] 98% | [15] 98.2% | [16] 95.5% | [18] 98.2% | [19] 106%

CCc1cccc(Sc2cc(C(=O)N3Cc4ccc(OCCN(C)C)cc4C3)ccc2O)c1
inactive: [1] 38.9% | [2] 22% | [3] 57.3% | [4] 80% | [5] 72.2% | [6] 63.8% | [7] 78.4% | [8] 89% | [9] 63.3% | [10] 78.1% | [11] 30.7% | [12] 103% | [13] 121% | [14] 54.9% | [15] 54.6% | [16] 26.5% | [17] 66.5% | [18] 46.7% | [19] 90.8%

CN1CCN(Cc2ccc(NC(=O)c3cncc(C#Cc4cncc5[nH]ncc45)c3)cc2C(F)(F)F)CC1
active: [2] -5.05% | [3] -65.7% | [4] -88.2% | [5] -4.93% | [6] 2.23% | [8] -56.8% | [9] 6.82% | [10] -57.6% | [15] 1.19% | [18] -90% | [19] -15.2%
inactive: [1] 20.2% | [7] 29% | [11] 10.6% | [12] 11.1% | [13] 20% | [14] 25.1% | [16] 13.2%

COc1ccccc1-n1c(-c2cc(O)ccc2C)cn2c3c(=O)[nH]c(=O)n(C)c3nc12
active: [13] -32%
inactive: [1] 79.3% | [2] 25.3% | [3] 89.9% | [4] 41.2% | [5] 19.2% | [6] 60.3% | [7] 89.8% | [8] 72.6% | [9] 83.8% | [10] 92.2% | [11] 85.8% | [12] 32% | [15] 67.1% | [16] 77.3% | [17] 77.8% | [18] 38.9% | [19] 96.9%

NNC(=S)N/N=C/c1ccccn1
inactive: [1] 34.5% | [2] 19.4% | [3] 54.3% | [4] 47.2% | [5] 25.2% | [6] 42.9% | [7] 33.5% | [8] 11.2% | [9] 45.7% | [10] 23.7% | [11] 26.7% | [12] 36% | [13] 59.6% | [14] 28.4% | [15] 32.9% | [16] 30.2% | [18] 13.2% | [19] 56.3%

CCCn1c(=S)sc2c1nc(C)n1c(Nc3ccccc3)nnc21
inactive: [1] 109% | [2] 37.6% | [3] 65.4% | [4] 84.5% | [5] 29.3% | [6] 99.4% | [7] 51.7% | [8] 62.9% | [9] 75.3% | [10] 89.1% | [11] 74.8% | [12] 87.5% | [13] 102% | [15] 93.5% | [16] 35% | [18] 66.2% | [19] 104%

Cc1nn(-c2ccccc2)c(N2CCCCC2)c1/C=N/NC(=O)Cn1c(=O)sc2ccccc21
inactive: [1] 95.8% | [2] 43.4% | [3] 101% | [4] 79% | [5] 89.9% | [6] 79.2% | [7] 56.7% | [8] 92.2% | [9] 95.2% | [10] 72.2% | [11] 61.3% | [12] 57.3% | [13] 75% | [14] 73.4% | [15] 61.7% | [16] 73.7% | [17] 64.3% | [18] 60.3% | [19] 114%

COc1ccc(-c2nnc(SCC(=O)Nc3ccc(/C(C)=N\O)cc3)n2-c2ccccc2)cc1OC
inactive: [1] 88.3% | [2] 105% | [3] 61.8% | [4] 47.9% | [5] 32.3% | [6] 30.6% | [7] 39.1% | [8] 43% | [9] 91.8% | [10] 89.9% | [11] 98.6% | [12] 91.2% | [14] 34.4% | [15] 110% | [16] 94.6% | [17] 82.8% | [18] 80.1% | [19] 87.3%
active: [13] -16.5%

C=CC1(C)C(O[Si](C)(C)C(C)(C)C)CC2C3OC(=O)NC31c1cccc3c1[C@H](C(=O)N3C)C2(C)C (stereo not given in full)
inactive: [1] 76.2% | [2] 34% | [3] 64% | [4] 43.3% | [5] 68.6% | [6] 73.6% | [7] 46.9% | [8] 65.4% | [9] 33.1% | [10] 48.5% | [11] 32.2% | [12] 57.2% | [13] 74.4% | [15] 10.6% | [16] 25.9% | [17] 29.4% | [18] 63% | [19] 63.7%

CCCCCCCCCCCCCCCCOC(=O)c1c(C)[nH]c(/C=C2\N=C(c3ccc[nH]3)C=C2OC)c1C
active: [10] -17.1% | [16] -80.8% | [17] -15.3% | [18] -83.9%
inactive: [1] 49.3% | [2] 38.3% | [3] 68.4% | [4] 46.6% | [5] 32% | [6] 69.6% | [7] 68.7% | [8] 63.6% | [9] 86.1% | [11] 56.3% | [12] 13.6% | [13] 51.4% | [14] 41.7% | [15] 45.6% | [19] 51.1%

Cn1cc(-c2nonc2-c2c[nH]c3ccc(F)cc23)c2cc(Br)ccc21
inactive: [1] 50.2% | [3] 61% | [4] 34.9% | [5] 74.2% | [6] 49.9% | [7] 36.5% | [8] 67.8% | [9] 63.3% | [10] 36.5% | [11] 30.4% | [12] 20.9% | [13] 45.5% | [14] 41.4% | [15] 44.2% | [16] 76.6% | [17] 52.9% | [19] 73.2%
active: [2] 7.64% | [18] 9.44%

COC(=O)c1nc(-c2ccccc2)oc1S(=O)(=O)N1CCC(C(N)=O)CC1
inactive: [1] 55.1% | [2] 14.8% | [3] 46.1% | [4] 76% | [5] 47.4% | [6] 85.9% | [7] 107% | [8] 63.2% | [9] 69.2% | [10] 48.1% | [11] 42.8% | [12] 32.9% | [13] 93.2% | [14] 88.6% | [15] 62.7% | [16] 81.6% | [17] 79.6% | [18] 63.7% | [19] 63.4%

C=C1C(=O)O[C@H]2[C@H]1CC/C(COC(=O)c1cc3cc(F)ccc3[nH]1)=C\CC[C@@]1(C)O[C@@H]21
active: [1] -93.1% | [2] 0.0225% | [3] -76.4% | [4] -70.1% | [5] -84.4% | [6] -71.2% | [8] -87% | [9] -79.5% | [10] -75.9% | [11] -59.8% | [12] -53.6% | [13] -35.3% | [14] -86% | [15] -75.2% | [16] -94.5% | [17] -71.9% | [19] -77.4%
inactive: [7] 33%
